Assay results: PubChem BioAssay (NCATS)
Records with an inconclusive call do not appear. Entries that show only a call come without a potency. Values without a mark were called inactive. The source made the active and inactive calls. Calls come from the whole dose curve; as a rule, active = well fitted cell-killing curve with a large enough effect; inconclusive = small, poorly fitted or top-dose-only effect, or effect the other way; inactive = flat fitted curve, though single readings scatter.

The compounds below were run on CASKI (assay: Primary qHTS to identify gynecologic anti-cancer compounds using libraries of approved drugs and bioactive compounds (AID 1345084; note: nearly all actives have a fitted effect of over 55% in size)). Conditions: Gynecologic cancer cell panel viability, ATPlite luminescence, 48 h; series mostly up to 57.5 µM.
In short: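 Cell viability after 48 h drug treatment, ATPlite luminescence readout; five doses.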

SMILES	Potency	activity change, negative = cytotoxicity
N#Cc1ccc(COc2ccc(-c3cccc4nc(NC(=O)C5CC5)nn34)cc2)cn1	inactive	–
CC(=O)O[C@H]1CC[C@]2(C)[C@H]3CC[C@]4(C)Oc5oc(C)cc(=O)c5C[C@H]4[C@]3(C)CC[C@H]2C1(C)C	inactive	–
CC(=O)CC(=O)Nc1ccc(Cl)c(C(F)(F)F)c1	inactive	–
Cc1ccc(-c2c(C(=O)CCl)n(CCCO)c3ncnc(N)c23)cc1	inactive	–
CCn1c(=O)c(-c2ccc(-c3cncs3)cc2Cl)cc2cnc(Nc3ccc(N4CCN(C)CC4)cc3)nc21	inactive	–
C=C1C(=O)O[C@H]2CC(=C)[C@H]3CC[C@@](C)(O)[C@@H]3CC12 (some centres undefined)	inactive	–
CC1(C)CN(C(=O)c2ccc(-c3cccc4nc(NC(=O)C5CC5)nn34)cc2)C1	inactive	–
CC(C)c1cccc(C(C)C)c1NC(=O)Nc1ccc(Sc2ccc([N+](=O)[O-])cc2)cc1	inactive	–
Oc1cccc(-c2c3nc(c(-c4cccc(O)c4)c4ccc([nH]4)c(-c4cccc(O)c4)c4nc(c(-c5cccc(O)c5)c5ccc2[nH]5)CC4)C=C3)c1	inactive	–
CC(NC(=O)Cc1cc(F)cc(F)c1)C(=O)NC1C(=O)N(C)c2ccccc2-c2ccccc21 (centres undefined)	inactive	–
C=C1C(=O)O[C@@H]2[C@H]3C(C)=CC(=O)C3=C(C)[C@@H](OC(=O)/C(C)=C\C)[C@H](O)[C@@H]12	inactive	–
CC(C)(C)[C@H](NC(=O)c1ccc(N)c(Cl)c1)C(=O)N1CCC[C@H]1C(=O)N[C@H](C#N)CC(=O)O	inactive	–
CCOC(=O)c1csc(Nc2ccc(Cl)cc2)n1	inactive	–
CC(CCC1(O)OC2CC3C4CC=C5CC(O[C@@H]6O[C@H](CO)[C@@H](O[C@@H]7O[C@@H](C)[C@H](O)[C@@H](O)[C@H]7O)[C@H](O)[C@H]6O[C@@H]6O[C@@H](C)[C@H](O)[C@@H](O)[C@H]6O)CCC5(C)C4CCC3(C)C2C1C)CO[C@@H]1O[C@H](CO)[C@@H](O)[C@H](O)[C@H]1O (some centres undefined)	–	1.54% [at 11.6 µM]
